# Unmarked numbers belong to inactive results. Inconclusive results are not listed. Activity calls are given as the source filed them. Unless noted, calls follow the shape of the dose curve; as a rule, active = well fitted curve in the direction sought with a large enough effect; inconclusive = small, poorly fitted or top-dose-only effect, or another doubt; inactive = no such curve, though single readings can be large; an effect the other way counts as inactive or inconclusive.
# Legend:
# [1] = molecular target: Lysosomal acid glucosylceramidase (Homo sapiens) (UniProt P04062); assay: Glucocerebrosidase-p2 (AID 348; in the data active = potency below about 10 µM; also: potency is read from the fitted curve at half-maximal effect); conditions: purified GBA, blue fluorogenic substrate, 40 min
# Sequence of Lysosomal acid glucosylceramidase (Homo sapiens) (P04062 whole entry, looked up): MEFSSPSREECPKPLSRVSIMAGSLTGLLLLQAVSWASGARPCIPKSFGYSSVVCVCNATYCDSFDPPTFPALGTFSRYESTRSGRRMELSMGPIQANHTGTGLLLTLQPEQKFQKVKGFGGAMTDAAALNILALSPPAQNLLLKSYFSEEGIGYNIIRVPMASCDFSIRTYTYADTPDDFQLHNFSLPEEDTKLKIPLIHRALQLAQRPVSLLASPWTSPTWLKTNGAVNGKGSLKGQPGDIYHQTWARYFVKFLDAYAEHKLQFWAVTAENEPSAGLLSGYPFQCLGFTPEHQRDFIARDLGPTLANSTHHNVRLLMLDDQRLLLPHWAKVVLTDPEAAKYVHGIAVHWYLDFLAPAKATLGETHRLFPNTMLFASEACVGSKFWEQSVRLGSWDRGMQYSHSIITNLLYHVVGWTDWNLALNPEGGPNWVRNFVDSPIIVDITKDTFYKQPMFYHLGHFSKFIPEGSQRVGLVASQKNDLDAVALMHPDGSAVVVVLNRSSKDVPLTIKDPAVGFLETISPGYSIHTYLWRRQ
# Method in brief: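 Normal human glucocerebrosidase (0.2 nM) with blue fluorogenic substrate (80 uM final) in citrate/phosphate pH 5.9 with 10mM sodium taurocholate, 0.01% tween-20; 40 min RT, NaOH/glycine stop; fluorescence Ex 365/Em 440; AC50 from a titration from 0.6 nM upwards.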
# [2] = AP1 Signaling Pathway (AID 357; active = well fitted curve in either direction with a large enough effect, not every such curve was filed as active;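 also: ME-180 reporter cells stimulated with EGF at its EC50 level; % is scaled to controls: 0 for no effect and ±100 for the full control effect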); conditions: ME-180 AP-1-bla reporter, EGF-induced, beta-lactamase ratio, 5 h; at 7.69 µM (top of the series) unless noted
# Method in brief: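 Modulation of EGF-driven AP-1 transcription was assessed with a beta-lactamase reporter in ME-180 cells. Compound and EC50 EGF were co-incubated 5 hours at 37 °C before 2.5-hour CCF4 loading at room temperature and dual-emission reading.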
# [3] = Stat Signaling Pathway (AID 446; active = well fitted curve in either direction with a large enough effect, not every such curve was filed as active;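 also: ME-180 cervical cancer cells given 40 pM IL-6 alongside compound; SIE-controlled beta-lactamase reporter measured as 460/530 nm FRET emission ratio; % is scaled to controls: 0 for no effect and ±100 for the full control effect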); conditions: ME-180 SIE beta-lactamase reporter, IL-6 stimulated, 5 h; at 7.69 µM (top of the series) unless noted
# Method in brief: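 Compound effects on IL-6-induced STAT reporter activity were measured in ME-180 cells. After overnight culture, cells were co-treated with 40 pM IL-6 for 5 hrs before beta-lactamase substrate loading at room temperature.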
# [4] = molecular target: Glucocorticoid receptor (Homo sapiens) (UniProt P04150); assay: GR-GFP Redistribution (AID 450;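 active = compounds whose dose series gives a full or clear partial fitted curve of increased nuclear translocation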; also: potency is read from the fitted curve at half-maximal effect); conditions: U2OS GR-GFP nuclear translocation, laser cytometry, 2 h
# Sequence of Glucocorticoid receptor (Homo sapiens) (P04150 whole entry, looked up, the tested form may be a part): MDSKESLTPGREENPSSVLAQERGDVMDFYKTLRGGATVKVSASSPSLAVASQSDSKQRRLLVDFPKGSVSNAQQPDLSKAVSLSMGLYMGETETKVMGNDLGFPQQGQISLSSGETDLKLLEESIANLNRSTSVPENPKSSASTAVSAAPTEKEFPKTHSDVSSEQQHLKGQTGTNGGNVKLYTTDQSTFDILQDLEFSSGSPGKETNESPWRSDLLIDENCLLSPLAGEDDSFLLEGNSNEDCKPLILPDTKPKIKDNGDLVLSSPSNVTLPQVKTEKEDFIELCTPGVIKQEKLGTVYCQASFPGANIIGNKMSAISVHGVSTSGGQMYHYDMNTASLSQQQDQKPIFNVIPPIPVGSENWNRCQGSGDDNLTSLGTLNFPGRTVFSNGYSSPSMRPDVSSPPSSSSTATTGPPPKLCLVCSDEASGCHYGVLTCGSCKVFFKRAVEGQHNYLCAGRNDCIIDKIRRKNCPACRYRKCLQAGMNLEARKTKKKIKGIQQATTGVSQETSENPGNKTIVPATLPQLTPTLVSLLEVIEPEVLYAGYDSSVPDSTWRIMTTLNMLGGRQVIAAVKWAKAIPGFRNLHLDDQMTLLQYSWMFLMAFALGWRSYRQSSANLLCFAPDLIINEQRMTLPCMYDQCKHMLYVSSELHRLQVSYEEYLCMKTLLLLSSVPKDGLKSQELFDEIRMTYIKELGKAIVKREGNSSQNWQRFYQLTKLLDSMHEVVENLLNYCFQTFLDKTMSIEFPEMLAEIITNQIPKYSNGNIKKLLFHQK
# [5] = molecular target: Glucocorticoid receptor (Homo sapiens) (UniProt P04150); assay: GR-EFC Redistribution (AID 451; calls by dose curve; also: potency is read from the fitted curve at half-maximal effect); conditions: CHO-K1 GR-EFC translocation, beta-gal luminescence, 2 h
# Method in brief: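 Translocation of GR-ED fusion to nuclear EA restores b-gal, read by luminescence after 1 h room-temperature detection. Engineered CHO-K1 biosensor cells, 1,000/well, exposed 2 h at 37 C to titrations up to 46 uM final.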
# [6] = molecular target: Mitogen-activated protein kinase 10 (Mus musculus) (UniProt Q61831); assay: JNK3 AlphaScreen Assay (AID 530; active = well fitted curve in either direction with a large enough effect, not every such curve was filed as active;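 also: kinase came from lysate of stimulated human HepG2 cells; signal reports phosphorylation of biotinylated GST-cJun 1-79 at Ser73 with 10 µM ATP; % is scaled to controls: 0 for no effect and ±100 for the full control effect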); conditions: JNK3 lysate, c-Jun phosphorylation; series mostly up to 57.1 µM
# Method in brief: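 Kinase buffer: 20 mM Tris-HCl pH 7.6, 10 mM MgCl2, 1 mM DTT, 0.1 mM Na3VO4, 0.01% Tween-20; ATP 10 uM. Substrate biotin-GST-cJun(1-79), enzyme from activated HepG2 lysates. Detection by Ser73 phospho-antibody AlphaScreen.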
# [7] = molecular target: 3',5'-cyclic-AMP phosphodiesterase 4B (Homo sapiens) (UniProt Q07343); assay: qHTS Assay for Inhibitors of PDE-IV (AID 607; active = well fitted activation curve with a large enough effect in the main read-out, with a control signal flat, not every such curve was filed as active; also: % of control where 0% means no effect); conditions: HEK293 ACTOne CNG channel cells, membrane potential fluorescence; series mostly up to 22.9 µM
# Sequence of 3',5'-cyclic-AMP phosphodiesterase 4B (Homo sapiens) (Q07343 whole entry, looked up): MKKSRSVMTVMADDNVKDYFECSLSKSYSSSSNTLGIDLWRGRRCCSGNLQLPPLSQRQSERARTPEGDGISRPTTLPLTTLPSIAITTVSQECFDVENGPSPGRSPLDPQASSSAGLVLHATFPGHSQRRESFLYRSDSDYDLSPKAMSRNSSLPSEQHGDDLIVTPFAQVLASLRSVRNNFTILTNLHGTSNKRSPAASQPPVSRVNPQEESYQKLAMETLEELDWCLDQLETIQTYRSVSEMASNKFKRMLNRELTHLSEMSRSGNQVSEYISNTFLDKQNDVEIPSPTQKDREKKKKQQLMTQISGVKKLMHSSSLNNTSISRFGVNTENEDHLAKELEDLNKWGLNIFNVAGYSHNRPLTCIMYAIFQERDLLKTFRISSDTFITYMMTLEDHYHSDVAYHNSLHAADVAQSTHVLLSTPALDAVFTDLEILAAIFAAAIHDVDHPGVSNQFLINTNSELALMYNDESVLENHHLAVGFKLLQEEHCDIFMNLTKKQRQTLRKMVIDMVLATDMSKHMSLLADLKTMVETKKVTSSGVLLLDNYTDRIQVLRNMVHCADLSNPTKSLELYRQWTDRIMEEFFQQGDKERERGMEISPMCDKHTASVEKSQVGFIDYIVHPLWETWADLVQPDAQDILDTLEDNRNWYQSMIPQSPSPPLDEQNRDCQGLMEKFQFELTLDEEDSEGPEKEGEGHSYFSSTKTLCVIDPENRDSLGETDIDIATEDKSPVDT
# Method in brief: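 ACTOne HEK293 cells carry a modified cAMP-gated CNG channel and express endogenous PDE4; plated 1000 cells/well, compounds up to 22.9 uM final. Membrane-potential dye fluorescence (ex 535/em 590) was read; parental cells received 10 uM forskolin + 100 uM RO 20-1724.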
# [8] = molecular target: Dual specificity protein kinase CLK4 (Homo sapiens) (UniProt Q9HAZ1); assay: qHTS Assay for Inhibitors of CDC-like Kinase 4 (Kinase-Glo Assay) (AID 1770); conditions: recombinant Clk4, Kinase-Glo ATP depletion luminescence; series mostly up to 66.7 µM; also: nearly all actives have a fitted effect of over 65% in size; also: potency is read from the fitted curve at half-maximal effect
# Sequence of Dual specificity protein kinase CLK4 (Homo sapiens) (Q9HAZ1 whole entry, looked up): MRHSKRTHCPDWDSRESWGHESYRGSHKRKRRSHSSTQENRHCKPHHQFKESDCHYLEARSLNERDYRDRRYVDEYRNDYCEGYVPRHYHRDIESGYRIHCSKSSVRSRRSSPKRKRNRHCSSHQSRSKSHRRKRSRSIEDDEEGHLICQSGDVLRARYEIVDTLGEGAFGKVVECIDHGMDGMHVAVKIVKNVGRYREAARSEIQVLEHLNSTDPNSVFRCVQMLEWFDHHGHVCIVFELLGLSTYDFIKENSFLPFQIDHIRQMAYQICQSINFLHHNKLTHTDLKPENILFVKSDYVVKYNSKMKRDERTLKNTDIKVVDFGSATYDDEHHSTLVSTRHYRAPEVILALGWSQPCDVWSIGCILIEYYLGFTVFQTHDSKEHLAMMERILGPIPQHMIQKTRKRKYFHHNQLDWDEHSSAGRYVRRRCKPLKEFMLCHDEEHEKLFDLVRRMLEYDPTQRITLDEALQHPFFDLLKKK
# Method in brief: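 Readout: Kinase-Glo luminescence from ATP left after a 4.5 h room-temperature reaction of 25 nM Clk4 with 100 uM RS peptide and 1 uM ATP (final). Buffer: 25 mM Tris pH 7.5, 10 mM MgCl2.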
# [9] = molecular target: Dual specificity protein kinase CLK4 (Homo sapiens) (UniProt Q9HAZ1); assay: qHTS Assay for Inhibitors of CDC-like Kinase 4 (ADP-Glo Assay) (AID 1771); conditions: recombinant CLK4, ADP-Glo luminescence; series mostly up to 80 µM; also: nearly all actives have a fitted effect of over 70% in size; also: potency is read from the fitted curve at half-maximal effect
# Method in brief: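 In this ADP-Glo format, 1 uM ATP and 100 uM RS peptide served as substrates for 25 nM Clk4 in Mg2+/EGTA/DTT/Triton buffer; reactions ran 1 hr at room temperature before luminescent ADP quantification.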
# [10] = molecular target: Dual specificity protein kinase CLK4 (Homo sapiens) (UniProt Q9HAZ1); assay: qHTS Assay for Inhibitors of CDC-like Kinase 4 (ADP-FP Assay) (AID 1795); conditions: Transcreener ADP fluorescence polarization; series mostly up to 50 µM; also: nearly all actives have a fitted effect of over 60% in size; also: potency is read from the fitted curve at half-maximal effect
# Method in brief: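 FP readout: Orange Transcreener ADP2 tracer (4 nM) plus ADP antibody, read after 30 min at room temperature. Kinase step: 6.25 nM Clk4, 100 uM RS peptide, 1 uM ATP, pH 7.5, 1 h.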
# [11] = molecular target: Ubiquitin carboxyl-terminal hydrolase 1 (Homo sapiens) (UniProt O94782); assay: Inhibitors of USP1/UAF1: Pilot qHTS (AID 504865); conditions: purified USP1/UAF1, Ub-rhodamine cleavage fluorescence; series mostly up to 54.9 µM;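 also: rhodamine fluorescence freed from ubiquitin-rhodamine substrate followed over time; top concentration of the series differs between compounds; % is scaled to controls: 0 for no effect and ±100 for the full control effect; nearly all actives have a fitted effect of over 35% in size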
# Sequence of Ubiquitin carboxyl-terminal hydrolase 1 (Homo sapiens) (O94782 whole entry, looked up): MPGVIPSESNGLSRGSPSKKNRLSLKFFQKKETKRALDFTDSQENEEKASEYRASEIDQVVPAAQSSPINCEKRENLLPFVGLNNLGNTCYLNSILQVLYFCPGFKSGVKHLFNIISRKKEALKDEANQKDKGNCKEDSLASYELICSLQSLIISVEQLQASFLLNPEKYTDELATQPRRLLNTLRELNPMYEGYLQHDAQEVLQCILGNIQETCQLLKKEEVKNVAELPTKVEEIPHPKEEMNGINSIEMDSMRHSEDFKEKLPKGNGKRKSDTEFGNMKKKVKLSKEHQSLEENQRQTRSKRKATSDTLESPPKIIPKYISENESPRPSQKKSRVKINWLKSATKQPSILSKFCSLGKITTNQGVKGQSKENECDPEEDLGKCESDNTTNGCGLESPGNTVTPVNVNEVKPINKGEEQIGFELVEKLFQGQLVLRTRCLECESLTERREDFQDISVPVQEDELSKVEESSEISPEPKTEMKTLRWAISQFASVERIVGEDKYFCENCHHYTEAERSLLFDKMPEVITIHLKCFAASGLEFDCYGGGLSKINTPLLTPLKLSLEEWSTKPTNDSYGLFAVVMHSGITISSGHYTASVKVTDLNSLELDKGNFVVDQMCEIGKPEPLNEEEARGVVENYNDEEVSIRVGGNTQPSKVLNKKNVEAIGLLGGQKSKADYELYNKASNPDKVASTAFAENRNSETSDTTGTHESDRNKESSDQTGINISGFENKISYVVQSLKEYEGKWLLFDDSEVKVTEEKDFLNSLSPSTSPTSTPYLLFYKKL
# Method in brief: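 1nM USP1/UAF1 + cpd, 15 min RT; start w/ Ub-Rho 150nM final; kinetic FL 480/540 nm, 6 reads q60 s. Buffer 50mM HEPES pH 7.8, 0.5mM EDTA, 1mM TCEP, 0.01% Tween-20, 0.1 mg/ml BSA.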
# [12] = Primary qHTS for small molecule stabilizers of the endoplasmic reticulum resident proteome: Secreted ER Calcium Modulated Protein (SERCaMP) assay (AID 1508630); conditions: SH-SY5Y GLuc-SERCaMP (Gaussia luciferase released on ER calcium loss) secretion, thapsigargin, luminescence; series mostly up to 38.4 µM; also: % is scaled to controls: 0 for no effect and ±100 for the full control effect
# Method in brief: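 The SH-SY5Y reporter protocol was run at 3 concentrations up to 38.3 uM (primary) or 11 concentrations (follow-up): 16 h compound, 100 nM thapsigargin for 4 h, then extracellular luciferase luminescence.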
# [13] = molecular target: Cytochrome P450 3A4 (Homo sapiens) (UniProt P08684); assay: qHTS Assay for Activators of Cytochrome P450 3A4 (AID 885); conditions: recombinant CYP3A4, Luciferin-PPXE luminescence, 60 min; series mostly up to 57.1 µM; also: nearly all actives have a fitted effect of over 65% in size
# Sequence of Cytochrome P450 3A4 (Homo sapiens) (P08684 whole entry, looked up): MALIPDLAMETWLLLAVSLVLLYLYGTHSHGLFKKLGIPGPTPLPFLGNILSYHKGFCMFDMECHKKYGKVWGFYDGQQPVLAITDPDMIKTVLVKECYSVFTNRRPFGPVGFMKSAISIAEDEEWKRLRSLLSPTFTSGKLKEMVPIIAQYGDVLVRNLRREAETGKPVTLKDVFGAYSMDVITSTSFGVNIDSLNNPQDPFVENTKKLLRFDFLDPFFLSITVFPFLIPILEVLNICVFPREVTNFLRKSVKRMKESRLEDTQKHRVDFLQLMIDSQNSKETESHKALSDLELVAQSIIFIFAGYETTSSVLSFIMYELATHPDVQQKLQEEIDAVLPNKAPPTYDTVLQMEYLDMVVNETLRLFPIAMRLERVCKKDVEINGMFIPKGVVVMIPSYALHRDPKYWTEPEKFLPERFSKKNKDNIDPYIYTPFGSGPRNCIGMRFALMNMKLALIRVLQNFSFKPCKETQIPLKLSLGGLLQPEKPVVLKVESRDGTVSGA
# Method in brief: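 CYP3A4 activity: Luciferin-PPXE O-dealkylation, 25uM substrate, 200mM KPO4, RT throughout. Read-out is luciferase luminescence; higher values reflect activation.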
# [14] = molecular target: Cytochrome P450 1A2 (Homo sapiens) (UniProt P05177); assay: p450-cyp1a2 (AID 410; calls by dose curve; also: potency is read from the fitted curve at half-maximal effect); conditions: recombinant CYP1A2, luciferin-ME demethylation, luminescence; series mostly up to 57 µM
# Sequence of Cytochrome P450 1A2 (Homo sapiens) (P05177 whole entry, looked up): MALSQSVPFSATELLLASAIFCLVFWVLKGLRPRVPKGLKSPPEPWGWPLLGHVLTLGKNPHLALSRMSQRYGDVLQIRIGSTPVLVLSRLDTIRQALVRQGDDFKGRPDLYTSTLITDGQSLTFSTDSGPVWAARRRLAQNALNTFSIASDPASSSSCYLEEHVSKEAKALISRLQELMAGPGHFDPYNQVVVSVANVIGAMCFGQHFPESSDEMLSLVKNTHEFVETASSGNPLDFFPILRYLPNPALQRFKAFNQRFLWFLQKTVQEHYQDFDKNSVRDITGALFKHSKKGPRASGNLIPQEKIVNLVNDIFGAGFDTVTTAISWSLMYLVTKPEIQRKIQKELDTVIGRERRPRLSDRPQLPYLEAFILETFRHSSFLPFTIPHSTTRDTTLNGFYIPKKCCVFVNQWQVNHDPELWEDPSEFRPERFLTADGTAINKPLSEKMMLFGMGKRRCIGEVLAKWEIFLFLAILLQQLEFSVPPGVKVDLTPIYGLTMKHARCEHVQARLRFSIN
# Method in brief: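 Read-out is luminescence from luciferin produced by CYP1A2 demethylation of Luciferin-ME (100uM, at Km). Detection reagent stopped the 60 min NADPH-dependent reaction; signals were normalized to 57 uM furafylline.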
# [15] = NFAT Signaling Pathway (AID 444; active = well fitted curve in either direction with a large enough effect, not every such curve was filed as active); conditions: Jurkat NFAT-bla M1, carbachol, beta-lactamase ratio, 5 h; at 7.69 µM (top of the series) unless noted
# Method in brief: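 Read-out: CCF4 FRET ratio (460 nm/530 nm) after 1 h RT dye loading, used for %activity and AC50 from titration series. Cells: Jurkat NFAT-β-lactamase/M1 line, treated with compound plus 1 uM carbachol for 5 h, 37 °C.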
# [16] = molecular target: Cytochrome P450 2C9 (Homo sapiens) (UniProt P11712); assay: qHTS Assay for Inhibitors and Substrates of Cytochrome P450 2C9 (AID 883); conditions: recombinant CYP2C9, luciferin-H luminescence, 60 min; series mostly up to 57.1 µM; also: potency is read from the fitted curve at half-maximal effect; nearly all actives have a fitted effect of over 60% in size
# Method in brief: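 Inhibition of CYP2C9 is scored as loss of luminescence, with 57uM sulphaphenazole defining 100% inhibition. Substrate Luciferin-H is used at 100uM, equal to its KM; enzyme at 10nM in 25mM KPO4, 60 min at 37C with NADPH regeneration.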
# [17] = molecular target: Cytochrome P450 3A4 (Homo sapiens) (UniProt P08684); assay: qHTS Assay for Inhibitors and Substrates of Cytochrome P450 3A4 (AID 884); conditions: recombinant CYP3A4, Luciferin-PPXE luminescence; series mostly up to 57.1 µM; also: potency is read from the fitted curve at half-maximal effect; nearly all actives have a fitted effect of over 50% in size
# Method in brief: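 Luminescent readout of luciferin produced by CYP3A4 (20 nM) dealkylation of Luciferin-PPXE, 25 uM (its KM). NADPH-driven reaction ran 60 min at RT after 10 min compound preincubation; data scaled to 57 uM ketoconazole as 100% inhibition.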
# [18] = molecular target: Cytochrome P450 2C19 (Homo sapiens) (UniProt P33261); assay: qHTS Assay for Inhibitors and Substrates of Cytochrome P450 2C19 (AID 899); conditions: recombinant CYP2C19, luciferin-H EGE luminescence; series mostly up to 57.1 µM; also: potency is read from the fitted curve at half-maximal effect; nearly all actives have a fitted effect of over 60% in size
# Sequence of Cytochrome P450 2C19 (Homo sapiens) (P33261 whole entry, looked up): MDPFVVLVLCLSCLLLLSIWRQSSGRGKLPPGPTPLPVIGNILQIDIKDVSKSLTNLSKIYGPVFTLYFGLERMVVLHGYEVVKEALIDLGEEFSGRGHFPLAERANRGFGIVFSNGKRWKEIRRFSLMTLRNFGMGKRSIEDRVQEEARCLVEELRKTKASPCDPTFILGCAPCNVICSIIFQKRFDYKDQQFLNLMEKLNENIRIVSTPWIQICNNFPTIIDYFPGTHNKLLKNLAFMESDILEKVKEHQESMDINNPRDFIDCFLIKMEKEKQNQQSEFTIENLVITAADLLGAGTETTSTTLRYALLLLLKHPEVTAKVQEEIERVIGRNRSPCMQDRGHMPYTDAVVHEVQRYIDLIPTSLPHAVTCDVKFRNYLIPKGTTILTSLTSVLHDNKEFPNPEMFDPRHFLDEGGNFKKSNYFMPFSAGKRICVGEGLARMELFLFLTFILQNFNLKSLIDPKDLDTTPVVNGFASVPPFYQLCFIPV
# Method in brief: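 5nM enzyme + 10uM Luciferin-H EGE (=KM), 50mM KPO4; cpd pin-transferred, 10 min 37C; NADPH regen, 60 min 37C; stopped w/ luciferin detection reagent, 20 min; luminescence. Normalized to 57uM ketoconazole (AC100).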
# [19] = qHTS Assay for Identification of Small Molecule Agonists for Hypoxia Response Element Signaling Pathway (AID 914; active = well fitted activation curve with a large enough effect in the signal ratio, with a control signal flat, not every such curve was filed as active; the % refers to the signal ratio; also: potency is read from the fitted curve at half-maximal effect; as to activation: % of control where 0% means no effect); conditions: ME-180 (cervical carcinoma) HRE-bla reporter, beta-lactamase ratio, CoCl2, 17 h; activation: stronger effect = higher value
# Method in brief: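 In Opti-MEM containing 0.5% dialyzed FBS and 10 mM HEPES, ME-180 HRE-bla cells received a compound titration and EC50 CoCl2. They were incubated 17 hours, then CCF4-loaded 2.5 hours at room temperature before ratio reading.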
Structure (SMILES),Potency [1],"activity change, negative = inhibition [2]","activity, negative = inhibition [3]",Potency [4],Potency [5],Potency [6],Potency [7],Potency [8],Potency [9],Potency [10],Potency [11],outcome [12],Potency [13],Potency [14],"activity change, negative = inhibition [15]",Potency [16],Potency [17],Potency [18],Potency [19],activation [19]
COc1ccc(Oc2ncc3nc(-c4ccc(F)cc4)c(=O)n(C4CC4)c3n2)cc1,> 11.4 µM,0.828%,14.5%,> 9.22 µM,> 46 µM,inactive,inactive,inactive,inactive,inactive,inactive,inactive,,,,,,,,
CN(C)c1ncnc2ccc(-c3cccc(C#N)c3)cc12,> 11.4 µM,-26.8%,21.1%,> 46 µM,> 46 µM,inactive,inactive,14.1 µM (active),15.8 µM (active),inactive,inactive,inactive,inactive,,,,,,,
COc1ccccc1CCn1c(=O)c(-c2cn(C)c3ccccc23)nc2cncnc21,> 11.4 µM,,,> 9.22 µM,> 46 µM,,inactive,inactive,inactive,inactive,inactive,inactive,inactive,1.26 µM (active),19%,0.316 µM (active),2.51 µM (active),0.316 µM (active),,
COc1ccc(-c2nc3cnc(OC)nc3n(CCc3ccccc3)c2=O)cc1,> 11.4 µM,,2.61%,> 9.22 µM,> 46 µM,inactive,,inactive,inactive,inactive,inactive,inactive,inactive,6.31 µM (active),1.97%,,,,,
COc1cccc(-c2ccc3ncnc(N(C)C)c3c2)c1,> 11.4 µM,,-13.9%,> 46 µM,> 46 µM,inactive,inactive,4.47 µM (active),3.16 µM (active),2.51 µM (active),inactive,inactive,inactive,0.794 µM (active),27.5%,,7.94 µM (active),3.16 µM (active),,
CN(C)c1ncc2nc(-c3ccc(F)cc3)c(=O)n(CCc3ccccc3)c2n1,> 11.4 µM,,,> 9.22 µM,> 46 µM,,inactive,inactive,inactive,inactive,inactive,inactive,,2.51 µM (active),162% [activator] (active),,,,1 µM (active),
COc1ccccc1CNc1cc(-c2ccc(C(=O)N(C)C)cc2)ncn1,> 11.4 µM,,,> 46 µM,> 46 µM,inactive,,7.08 µM (active),7.08 µM (active),11.2 µM (active),,inactive,inactive,7.94 µM (active),8.83%,,,,,6.06%
